Shown are actives, neighbours in structure and some others; about 4.7% of the full set was active somewhere.
TRHR ag = TRH receptor (human) agonism; 360,000 compounds, 0.18% hits; activation, % at 2 µM; TRHR cells, calcium flux fluo-8, FDSS agonist mode; AID 493084; note: 0% is about no effect
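TRHR-expressing cells loaded with fluo-8 calcium dye; 23 nL library compound pin-transferred, kinetic FDSS fluorescence (Ex 480/Em 530) recorded about 180 s for agonist-induced calcium release, before a 10 nM TRH EC20 addition for potentiator mode.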
D1 antag = blocks dopamine activation of the human D1 receptor | P21728 | HEK293 TREx D1 cells, calcium flux, dopamine EC80; active compounds read low | AID 504652 | activity change, negative = inhibition, % at 10 µM | 360,000 compounds, 3.2% hits; in the data active = activity change below about -30%; note: % is set by controls: 0 for no effect and ±100 for the full control effect
Target sequence (P21728 whole entry, looked up): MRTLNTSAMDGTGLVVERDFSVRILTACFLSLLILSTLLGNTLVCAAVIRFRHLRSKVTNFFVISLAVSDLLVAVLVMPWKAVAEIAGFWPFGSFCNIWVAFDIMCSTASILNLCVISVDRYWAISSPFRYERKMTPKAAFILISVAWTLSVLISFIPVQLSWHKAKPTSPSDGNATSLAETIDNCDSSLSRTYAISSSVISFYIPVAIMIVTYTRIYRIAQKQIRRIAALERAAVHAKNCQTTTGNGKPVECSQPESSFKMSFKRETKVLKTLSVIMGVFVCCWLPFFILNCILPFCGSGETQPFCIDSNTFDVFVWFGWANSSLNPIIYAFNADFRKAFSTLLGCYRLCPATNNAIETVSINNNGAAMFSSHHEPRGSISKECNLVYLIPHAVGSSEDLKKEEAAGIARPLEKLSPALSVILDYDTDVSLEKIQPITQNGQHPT
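Using tetracycline-induced force-coupled D1 Hek293 cells and a calcium dye, signals were followed for 180 s after compound, then for 180 s after EC80 dopamine, to detect inhibitors.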
TRHR PAM = TRH receptor (human) allosteric enhancement. P34981. TRHR cells, fluo-8 calcium fluorescence, EC20 TRH enhancement. enhancement, % at 2 µM. 360,000 compounds, 0.66% hits; in the data active = enhancement above about 30%; note: 0% is about no effect
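Enhancer read-out: after compound pinning and an initial kinetic agonist-mode read, an EC20 of TRH (10 nM final) was injected and fluo-8 calcium signal (Ex 480/Em 530) followed at 1 s/cycle for 100 cycles in TRHR-expressing cells.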
D1 agonist = agonists of human D1 dopamine receptor. HEK293 T-REx D1 cells, calcium flux, agonist mode. activation, % at 2 µM. 360,000 compounds, 1% hits; note: 0% is about no effect
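Tetracycline-induced HEK293 TREx D1 cells, force-coupled to calcium signalling, were dye-loaded with a no-wash calcium kit. Compound was pin-added after a 10 s baseline. Fluorescence was read kinetically at 1 cycle/s for 180 s, with calcium rises flagged as agonism.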
D1 potentiator = human D1 dopamine receptor positive modulation. HEK293 TREx D1 cells, calcium flux, dopamine EC20 potentiation. 360,000 compounds, 0.036% hits. potentiation, % at 10 µM; in the data active = potentiation above about 30%; note: 0% is about no effect
The depositor's hits bear a star; . = no result given. Cut-off read from the data, not from the text of the source, unless noted: active = activation above about 30%; inactive = the rest.

SMILES | TRHR ag | D1 antag | TRHR PAM | D1 agonist | D1 potentiator
COc1ccc(-c2c(C)nn3c(-c4ccccc4)cc(-c4ccccc4)nc23)cc1 | -1 | -3 | 0 | -1 | 1
CC(C)(C)OC(=O)N(c1cccc2cccnc12)S(=O)(=O)c1ccccc1Br | 0 | 30 | 11 | 1 | 0
O=C(COc1ccc(Cl)cc1Cl)NC(=S)Nc1ccc(CN2CCOCC2)cc1 | 0 | -40* | 6 | 13 | -5
Cc1cc(C)cc(NC(=O)Cc2noc3ccccc23)c1 | 1 | -63* | -3 | -1 | -2
CC1=CN2C(=N)/C(=C\c3cn(CCCOc4ccccc4)c4ccccc34)C(=O)N=C2S1 | 6 | -21 | -6 | 31* | -5
CC(C)NC(=O)c1ccc2c(c1)N(Cc1cccc(Cl)c1)C(=O)c1ccccc1S2=O (configuration not stated) | 0 | 3 | -4 | 3 | 1
CN(C)CCCNc1ncnc2c1cnn2-c1ccccc1 | 1 | -14 | -5 | 3 | -5
Cc1ccc(S(=O)(=O)N2CCC(=O)N(C(COC(=O)Nc3ccccc3)Cc3ccccc3)CC2)cc1 (configuration not stated) | 0 | 2 | -6 | 2 | -5
CCOC(=O)Nc1ccc2c(COC(=O)CNS(=O)(=O)c3cccc(Br)c3)cc(=O)oc2c1 | -1 | 5 | 6 | -1 | -8
Cc1ccc(NC(=O)CN(C)Cc2cccs2)cc1Cl | 0 | 6 | 33* | -3 | -2
CCc1cc(=O)[nH]c(SCc2nc(-c3ccccc3)no2)n1 | 0 | 22 | 3 | 4 | 2
Cc1nn(C)cc1C(C)Nc1nc2nonc2nc1N1CCCCC1 (configuration not stated) | -1 | -4 | 33* | 2 | 0
Cc1cc(NC(=O)CSc2nc3ccccc3c(=O)n2CCCC(=O)NCc2ccccc2)n[nH]1 | 1 | -35* | -3 | 4 | -5
O=C(NCc1ccco1)c1ccc(Cn2c(SCc3ccccc3)nc3cccnc32)cc1 | 1 | -10 | 9 | 4 | -3
N#C/C(=C/c1ccc(Sc2nc3ccccc3[nH]2)o1)c1ccccc1F | -1 | -26 | -9 | 39* | 1
C=CCNS(=O)(=O)c1ccc2c(c1)n(C)c(=O)n2C | 1 | -11 | -5 | 1 | -2
COc1ccc(S(=O)(=O)c2c(SC)nn(CC(=O)Nc3cccc(C)c3C)c2N)cc1 | 0 | 9 | 9 | 2 | -1
Cn1c(SCC(=O)NCCNC(=O)CSc2nnc(C(F)(F)F)n2C)nnc1C(F)(F)F | 0 | -32* | -23 | -1 | -1
CC1(C)OC(=O)C2(Cc3ccccc3N3CCCC32)C(=O)O1 (configuration not stated) | 0 | -1 | 18 | 13 | -1
COc1cc(/C=C(\NC(C)=O)C(=O)O)cc(OC)c1OC | 1 | -9 | -3 | 2 | -6
Cc1nn(C)c(=O)c(N)c1-c1cc(-c2ccc(Cl)c(Cl)c2)n[nH]1 | 0 | -47* | -2 | 8 | -4
O=C(O)c1ccc(/C=N/NC(=O)c2cc3c(ccc4ccccc43)o2)cc1 | 0 | -7 | 2 | 5 | 7
O=C(NC1CSCC1OC(=O)c1ccccc1)c1ccccc1 (configuration not stated) | -1 | -39* | -1 | 3 | -7
COC(=O)c1cc(NC(=O)CCc2c(C)nc3cc(-c4ccccc4)nn3c2C)cc(C(=O)OC)c1 | 0 | -2 | 40* | 1 | -4
CC1(C)C(c2ccc(Cl)cc2)=[N+]([O-])C2(CCCC/C2=N\O)N1O (configuration not stated) | 0 | -87* | 5 | 3 | -7
SMILES | TRHR ag | D1 antag | TRHR PAM | D1 agonist | D1 potentiator
OCC1CCCN(C(=S)Nc2ccc(Nc3ccccc3)cc2)C1 (configuration not stated) | 0 | -15 | -1 | 3 | -5
Cc1coc2cc3oc(=O)c4c(c3cc12)CCCC4 | 0 | -45* | -10 | 1 | 0
Cc1ccc(C(=O)N(CC(=O)NC2CCCC2)c2ccc3c(c2)OCCO3)s1 | -1 | -55* | -6 | 0 | -7
CCC(C(=O)N1CC2(C)CC1CC(C)(C)C2)N1C(=O)c2ccccc2C1=O (configuration not stated) | 0 | -3 | -5 | 0 | -10
CCOC(=O)c1c(CC(C)C)csc1/N=C/C1C(=O)CC(C)(C)CC1=O | 12 | -4 | 13 | 32* | -2
Cc1ccc(C(=O)NN2C(=O)c3ccc(S(=O)(=O)c4ccc(C(=O)O)cc4)cc3C2=O)cc1 | -1 | -43* | -4 | 2 | -10
CC1CCN(c2nc3ccc(C(=O)N4CCN(Cc5ccc6c(c5)OCO6)CC4)cc3s2)CC1 | -1 | -31* | 5 | 3 | .
CCCN1C(=O)S/C(=C\c2ccc(N3CCOCC3)cc2C)C1=O | -1 | -3 | 10 | 5 | -6
CCCOC(=O)c1ccc2c(c1)C(=O)N(c1ccccc1)C2=O | 0 | -35* | 5 | 7 | -4
O=c1cc(N2CCCC2)c2ccccc2o1 | 0 | 3 | 35* | 1 | -5
CCc1ccc(CNC(=O)c2ccc3c(c2)c(C)c(C)n3Cc2ccccc2)cc1 | 1 | -2 | -3 | 3 | -5
CCC(C)(C)c1ccc(OCC(=O)Nc2ccncc2)cc1 | 0 | -16 | 2 | 45* | -11
CCOc1ccc(N(CC)S(=O)(=O)N2CCCC(C(=O)Nc3ccc(OC)c(Cl)c3)C2)cc1 (configuration not stated) | 0 | 4 | -6 | 1 | 1
CCCCN(C)CC(O)Cn1cc(/C=C/C(=O)c2cccs2)c2ccccc21 (configuration not stated) | 6 | -20 | -9 | 67* | -8
COc1ccc(C(CNC(=O)CNC(=O)c2cccc(Cl)c2)N2CCCC2)cc1 (configuration not stated) | 0 | -37* | 3 | 5 | .
CCC(=O)N1CCc2cc(S(=O)(=O)NCCC(=O)NCc3ccc(OC)cc3)ccc21 | 0 | -44* | 6 | 1 | -1
CN(C(=O)COC(=O)C12CC3CC(CC(Cl)(C3)C1)C2)C1(C#N)CCCCC1 | 1 | 2 | 2 | 5 | -2
CCc1ccc(NC(=O)c2[nH]c(C)c(C(C)=O)c2C)cc1 | -1 | -39* | 0 | 19 | -9
Cc1nc(N)sc1C(=O)OCC(C)C | -1 | 1 | 10 | 2 | 0
COC(=O)c1sccc1NC(=S)OC | -1 | -6 | 0 | 3 | -4
CC(=O)NCc1nc2cccnc2n1Cc1ccccc1 | 0 | -32* | -1 | 0 | 2
Cn1c(=O)n(C)c2cc(NC(=O)COc3ccc(F)cc3)ccc21 | 0 | -17 | -1 | 2 | 7
CCOc1ccccc1C(=O)NCC(=O)N(C)Cc1ccccc1C | 0 | -43* | -6 | 6 | -4
N#CC1=C(N)Oc2c(oc(CO)cc2=O)C1c1ccccc1[N+](=O)[O-] (configuration not stated) | 1 | -35* | -1 | 0 | -7
O=C(CCc1nc(-c2ccccc2F)no1)Nc1cccc(C(F)(F)F)c1 | 1 | -29 | -3 | 32* | -3
COC(=O)c1scc(C)c1NC(=O)C1CCCCC1 | 0 | -44* | 0 | 2 | 4

Source: PubChem (National Center for Advancing Translational Sciences (NCATS))
